Drawing on ChEMBL document CHEMBL3433997, “St. Jude Leishmania screening dataset” (2016), this text covers inhibition for 12 compounds.

Holding throughout (assay type): functional
Test [1] concerns the target Solute carrier family 2, facilitated glucose transporter member 1 (Homo sapiens) (UniProt P11166). The test is described as follows: ST_JUDE_LEISH: Cytotoxicity at 2uM final concentration against transgenic Leishmania Mexicana promastigotes LmGLUT1 that are glucose transport deficient and complemented with the human glucose transporter GLUT1. Activity is measured by DNA content using SYBR green in vitro.

Test [2] deals with Hexose transporter 1 (Plasmodium falciparum) (UniProt O97467). Briefly: ST_JUDE_LEISH: Cytotoxicity at 2uM final concentration against transgenic Leishmania Mexicana promastigotes LmPfHT that are glucose transport deficient and complemented with the Plasmodium falciparum hexose transporter. Activity is measured by DNA content using SYBR green in vitro.
For test [3], the target named is Glucose transporter (Leishmania mexicana) (UniProt O61059). Briefly: ST_JUDE_LEISH: Cytotoxicity at 2uM final concentration against transgenic Leishmania Mexicana promastigotes LmGT2 that are glucose transport deficient and complemented with the L. Mexicana glucose transporter 2. Activity is measured by DNA content using SYBR green in vitro.

Solute carrier family 2, facilitated glucose transporter member 1 (Homo sapiens), sequence (P11166 whole entry): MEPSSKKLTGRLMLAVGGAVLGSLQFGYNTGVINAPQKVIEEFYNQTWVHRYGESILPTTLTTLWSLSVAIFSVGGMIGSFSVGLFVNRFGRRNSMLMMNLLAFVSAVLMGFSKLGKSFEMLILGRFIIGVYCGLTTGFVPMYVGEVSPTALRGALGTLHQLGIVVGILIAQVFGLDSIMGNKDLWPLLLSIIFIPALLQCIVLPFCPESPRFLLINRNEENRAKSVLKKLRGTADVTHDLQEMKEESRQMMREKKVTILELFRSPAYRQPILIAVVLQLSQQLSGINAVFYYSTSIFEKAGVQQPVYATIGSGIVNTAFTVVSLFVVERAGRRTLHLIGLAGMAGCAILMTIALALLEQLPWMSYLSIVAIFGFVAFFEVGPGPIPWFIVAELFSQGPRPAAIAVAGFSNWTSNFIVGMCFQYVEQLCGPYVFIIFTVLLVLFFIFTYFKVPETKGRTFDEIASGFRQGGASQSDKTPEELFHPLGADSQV

Regarding `CCCCN(CCCC)CCCN(CCCN(CCCC)CCCC)c1cc(C)nc(Nc2ccc(Cl)cc2)n1`, the inhibition is -0.03% in test [1], 0.22% in test [2] and 0.44% in test [3].

Regarding `CC(=O)Nc1ccc(C(=O)Nc2cccc(-c3ccc(-c4nc5ccccc5[nH]4)cc3)c2)cn1`, the inhibition in test [1] was 4.19%; in test [2], 3.31%; in test [3], 5.92%.

As for `O=c1cc(NCCCNCc2[nH]c3cc(Cl)ccc3c2Cl)[nH]c2ccccc12`, the inhibition in test [1] was found to be 5.19%; in test [2], 3.33%; in test [3], 4.15%.

Take `CC1(C)CC2CC(C)(CN2C(=O)c2cc(C(C)(C)C)nn2Cc2ccccc2)C1` (stereo unspecified): the figures for the inhibition in test [1], in test [2] and in test [3] were 7.67%, 7.75% and 5.94%, respectively.

In the case of `CC(C)N1CCN(C(CN2CCN(CCCOc3ccc4ccccc4c3)CC2)c2ccc(F)cc2)CC1` (stereo unspecified), the values for the inhibition in test [1], in test [2] and in test [3] were 1.8%, 1.79% and -0.76%, respectively.

`CCNc1cc(C(=O)N[C@@H](Cc2cccc(Cl)c2)[C@H](O)CNC(C)CCCC(C)C)cc(N2CCCCS2(=O)=O)c1` (stereo partly specified): the inhibition in test [1] is -0.84%; in test [2], -1.5%; in test [3], -4.25%.

For `Cc1cc(N(C)C)nc(Nc2ccc(NC(=O)c3ccccc3Cl)cc2)n1`, the inhibition in test [1] is -1.66%; in test [2] it was 5.72%; in test [3], -4.81%.

With `CCOC(=O)CCCOc1cc(Cc2cnc(N)nc2N)cc(OC)c1OC`, the values for the inhibition in test [1], in test [2] and in test [3] were 6.94%, 5.94% and 7.18%, respectively.

In the case of `CCCN(CC)CCOC(=O)c1ccccc1`, the inhibition in test [1] came out at 8.35%; in test [2], 7.44%; in test [3], 9.33%.

Regarding `COc1cccc(C(=O)NC(NC(=S)Nc2ccc(OC)cc2[N+](=O)[O-])C(Cl)(Cl)Cl)c1` (stereo unspecified), the values for the inhibition in test [1], in test [2] and in test [3] were -1.36%, 0.44% and -2.26%, respectively.

Take `COc1ccc(Cl)cc1NC(=O)Nc1ccc2c(c1)CCN(C1CCC1)CC2`: the inhibition in test [1] turned out to be 2.26%; in test [2], 0.44%; in test [3], 1.36%.

Regarding `Fc1cccc(CNc2ncc(-c3ccsc3)c(-c3nccs3)n2)c1`, the inhibition in test [1] stood at 1.64%; in test [2], 1.96%; in test [3] it was 2%.
